# Activity calls are given as the source filed them.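 Rule for the calls, unless noted: active = compounds that lower viability of the colon cancer cells in the luminescence readout, with no numeric limit stated; inactive = the rest.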
# Tests used:
# [1] = stimulators of insulin release from INS-1E, primary screen, cell-based, 5 mM glucose, NPC library (AID 1117329;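 active = compound raises insulin release from rat beta cells at 5 mM glucose, no numeric limit stated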); conditions: rat INS-1E insulin secretion, at 10 µM, stronger effect = higher value
# [2] = growth inhibition of GSK3B-pretreated HCT116 cells – cell-based, CellTiter-Glo, 0.2 to 20 µM (AID 1117336;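 active = compounds lowering colon cancer cell viability after pretreatment blocking the GSK3B kinase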); conditions: HCT116 viability after GSK3B inhibitor, at 20 µM, stronger effect = higher value
# [3] = inhibition of endothelial tube formation, primary screen, imaging, VEGF stimulated, CD31 staining, tube area, NPC library (AID 1117340;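 active = compound that reduces growth-factor-driven endothelial tube area in a mixed cell culture, no cutoff stated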); conditions: VEGF-stimulated ADSC/ECFC co-culture, at 10 µM, stronger effect = higher value
# [4] = glucagon-like peptide 1 release enhancers, primary assay, NCI-H716 cell line, NPC library (AID 1117341;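 active = compound raises GLP1 secretion from the human gut endocrine cells, with no numeric limit stated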); conditions: NCI-H716 cells, at 10 µM, stronger effect = higher value
# [5] = HCT116 colon cancer cell growth inhibition, primary screen, CellTiter-Glo luminescence, NPC library (AID 1117342;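 active = compounds that lower survival of HCT116 colon cancer cells in the luminescence readout, no numeric limit stated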); conditions: at 20 µM (top of the series)
# [6] = CellTiter-Glo luminescent readout of SW480 viability loss, NPC library primary (AID 1117343); conditions: CellTiter-Glo luminescence; at 20 µM (top of the series)
# [7] = decreased DLD-1 cellular survival, CellTiter-Glo luminescent readout, NPC compound collection, primary HTS (AID 1117346;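 active = compounds that lower survival of DLD-1 colon cancer cells in the luminescence readout, no cutoff given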); conditions: DLD-1 viability, CellTiter-Glo luminescence; at 20 µM (top of the series)
# [8] = biological target: 6-phosphogluconate dehydrogenase, decarboxylating (Homo sapiens) (UniProt P52209); assay: 6PGD enzyme inhibitors, primary screen, biochemical, human, recombinant enzyme, NADPH absorbance (AID 1159550;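 active = at least 20% inhibition of 6-phosphogluconate dehydrogenase activity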); conditions: recombinant 6PGD, NADPH absorbance 341 nm; at 10 µM; stronger effect = higher value
# 6-phosphogluconate dehydrogenase, decarboxylating (Homo sapiens), sequence (P52209 whole entry, looked up): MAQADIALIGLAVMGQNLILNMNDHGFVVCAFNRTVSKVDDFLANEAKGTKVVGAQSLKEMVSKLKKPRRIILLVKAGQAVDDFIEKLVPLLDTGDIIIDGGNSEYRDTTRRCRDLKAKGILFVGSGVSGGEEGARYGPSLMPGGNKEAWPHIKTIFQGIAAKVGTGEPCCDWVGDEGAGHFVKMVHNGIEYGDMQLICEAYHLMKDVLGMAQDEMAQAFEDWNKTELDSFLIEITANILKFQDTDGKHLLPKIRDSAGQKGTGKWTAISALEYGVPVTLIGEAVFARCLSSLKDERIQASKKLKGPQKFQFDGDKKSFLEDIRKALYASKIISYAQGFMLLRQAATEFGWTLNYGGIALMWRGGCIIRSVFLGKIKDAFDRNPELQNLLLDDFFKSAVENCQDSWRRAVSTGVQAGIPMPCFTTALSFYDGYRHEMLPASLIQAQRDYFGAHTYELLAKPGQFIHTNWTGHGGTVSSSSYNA
# [9] = differential killing of epithelial or mesenchymal cells, primary screen, imaging, PC-3E GFP, TEM4-18 mCherry, co-culture (AID 1345086;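 active = compounds killing one labelled cell type while sparing the other, by normalised counts and ratio limits, not self-fluorescent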;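 for all read-outs here: cells exposed to compound for 72 h before imaging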;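 for red/green cell ratio (normalised): normalised mesenchymal count divided by normalised epithelial count so high means epithelial killing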); conditions: imaging cell counts, at 1 µM; for red/green cell ratio (normalised): actives lie on both sides, counts scaled to control wells, 1 = unselective
# [10] = measured here: epithelial PC-3E GFP cell survival
# [11] = measured here: mesenchymal TEM4-18 mCherry cell survival
Compound,insulin secretion stimulation [1],viability decrease [2],tube area decrease [3],GLP1 secretion stimulation [4],inhibition of viability [5],viability decrease (inhibition) [6],viability decrease (inhibition) [7],inhibition [8],red/green cell ratio (normalised) [9],"normalised cell number [9, 10]","normalised cell number [9, 11]"
CNC1(C)C2CCC(C2)C1(C)C (stereo unspecified),3.5% (inactive),-6% (inactive),-1.8% (inactive),4.9% (inactive),15.7% (inactive),8.7% (inactive),1.8% (inactive),-9.67% (inactive),0.89 (inactive),1.09,0.97
NC(N)=NS(=O)(=O)c1ccc(N)cc1,-1.4% (inactive),7.4% (inactive),-2.9% (inactive),0.9% (inactive),-10.1% (inactive),54.6% (active),5.6% (inactive),-6% (inactive),1.03 (inactive),0.95,0.98
Oc1cccc(O)c1,-1.9% (inactive),-0.8% (inactive),21% (inactive),-2.3% (inactive),8% (inactive),78.9% (active),2.6% (inactive),-5.12% (inactive),1.34 (inactive),0.71,0.95
CCn1cc(C(=O)O)c(=O)c2cnc(N3CCCC3)nc21,-0.4% (inactive),-29.5% (inactive),1.8% (inactive),1.2% (inactive),0% (inactive),11.2% (inactive),-1.2% (inactive),5.15% (inactive),0.88 (inactive),1,0.88
Nc1ccc(C(=O)O)cc1,-1% (inactive),2.35% (inactive),-16.4% (inactive),0.8% (inactive),-6.1% (inactive),13.3% (inactive),-4.7% (inactive),6.16% (inactive),1 (inactive),1.02,1.02
C/C=C/c1ccc(OC)cc1,1.3% (inactive),-5.7% (inactive),6.2% (inactive),-1.8% (inactive),10.8% (inactive),20.9% (inactive),-3.2% (inactive),6.64% (inactive),1.24 (inactive),1.08,1.34
CC(=O)Nc1ccc(S(=O)(=O)Nc2ccc([N+](=O)[O-])cc2)cc1,-0.2% (inactive),9.9% (inactive),18.2% (inactive),3.6% (inactive),-1.57% (inactive),11.5% (inactive),-3.8% (inactive),0.544% (inactive),0.81 (inactive),1.34,1.08
CN(C)CCCN1c2ccccc2Sc2ccc(C(F)(F)F)cc21,5.8% (inactive),68.5% (active),45.1% (active),17.9% (inactive),88.7% (active),137% (active),101% (active),1.69% (inactive),1.26 (inactive),0.93,1.17
CCN(CC)C(C)CN1c2ccccc2Sc2ccccc21 (stereo unspecified),7.3% (active),-28.5% (inactive),25% (inactive),4.8% (inactive),69.2% (active),109% (active),76.9% (active),-5.57% (inactive),0.85 (inactive),1.09,0.92
CN1CCCN=C1COC(=O)C(O)(c1ccccc1)C1CCCCC1 (stereo unspecified),16.3% (inactive),-83% (inactive),-29% (inactive),4.8% (inactive),19.6% (inactive),67.3% (active),33.9% (inactive),6.35% (inactive),1.18 (inactive),1.21,1.43
CN1CCN(CC(=O)N2c3ccccc3C(=O)Nc3cccnc32)CC1,-1.3% (inactive),-6.7% (inactive),7.8% (inactive),-0.5% (inactive),-2.2% (inactive),-14.1% (inactive),5.4% (inactive),7.85% (inactive),0.9 (inactive),1.08,0.97
NCCS,2.9% (inactive),-8.4% (inactive),-3.5% (inactive),-3.8% (inactive),2.53% (inactive),-332% (inactive),-14.1% (inactive),-14% (inactive),1.27 (inactive),0.91,1.16
CCn1cc(C(=O)O)c(=O)c2cc3c(cc21)OCO3,-1.3% (inactive),-16% (inactive),12.1% (inactive),-1.5% (inactive),-19.5% (inactive),8.3% (inactive),7.15% (inactive),15.6% (inactive),1.09 (inactive),1.15,1.25
CCCCOc1ccc(C(=O)CCN2CCCCC2)cc1,2.3% (inactive),55.8% (active),12.5% (inactive),-0.1% (inactive),59.9% (active),59.5% (active),31.3% (inactive),9.17% (inactive),1.3 (inactive),1.09,1.41
COc1ccc2cc1Oc1ccc(cc1)C[C@H]1c3c(cc4c(c3Oc3cc5c(cc3OC)CCN(C)[C@@H]5C2)OCO4)CCN1C,5.5% (inactive),98.1% (active),108% (active),1.9% (inactive),102% (active),123% (active),87.3% (active),-1.33% (inactive),0.85 (inactive),0.93,0.78
Nc1nccs1,-0.1% (inactive),12.4% (inactive),5.4% (inactive),-1% (inactive),25.5% (inactive),66.3% (active),10% (active),5.79% (inactive),0.78 (inactive),1.25,0.98

Compound,insulin secretion stimulation [1],viability decrease [2],tube area decrease [3],GLP1 secretion stimulation [4],inhibition of viability [5],viability decrease (inhibition) [6],viability decrease (inhibition) [7],inhibition [8],red/green cell ratio (normalised) [9],"normalised cell number [9, 10]","normalised cell number [9, 11]"
O=C(O)[C@@H]1[C@H]2C[C@H]3c4[nH]c5ccccc5c4CCN3C[C@@H]2CC[C@@H]1O,-0.3% (inactive),-25.2% (inactive),9.1% (inactive),0.3% (inactive),-4.53% (inactive),13% (inactive),-18.9% (inactive),2.44% (inactive),1.08 (inactive),0.89,0.95
CCN(CC)CCNC(=O)c1cc(Br)c(N)cc1OC,-0.6% (inactive),-24.9% (inactive),15.9% (inactive),0.5% (inactive),-0.17% (inactive),-9.9% (inactive),-34.1% (inactive),12.4% (inactive),0.92 (inactive),0.97,0.89
CCN(CC)CCNC(=O)COc1ccc(OC)cc1,1.8% (inactive),-5.3% (inactive),-8.1% (inactive),2.1% (inactive),-18.7% (inactive),22.1% (inactive),-6.15% (inactive),-14.6% (inactive),1.07 (inactive),1.11,1.18
CC(=O)Nc1ccccc1,1% (inactive),-5.1% (inactive),-10.1% (inactive),2.1% (inactive),2.3% (inactive),25.2% (inactive),3.55% (inactive),-5.03% (inactive),1.11 (inactive),1.06,1.18
Cn1c([N+](=O)[O-])cnc1COC(N)=O,-4.5% (inactive),-8.4% (inactive),6.2% (inactive),0.7% (inactive),-2.4% (inactive),-4.9% (inactive),-13.8% (inactive),-20.2% (inactive),1 (inactive),1.01,1.01
CC1(C)OC(=O)NC1=O,0.6% (inactive),-28.6% (inactive),2.9% (inactive),-6.6% (inactive),17.4% (inactive),11.1% (active),-3.2% (inactive),10.2% (inactive),1.18 (inactive),1.2,1.41
CC1CCc2cc(F)cc3c(=O)c(C(=O)O)cn1c23 (stereo unspecified),1.1% (inactive),-105% (inactive),3.3% (inactive),-1.9% (inactive),19.6% (inactive),51.1% (active),-6.7% (inactive),2.78% (inactive),1.19 (inactive),0.89,1.05
Cc1cc(N)c2ccccc2[n+]1CCCCCCCCCC[n+]1c(C)cc(N)c2ccccc21,-0.4% (inactive),85.5% (active),106% (active),-0.6% (inactive),74.9% (active),83% (active),85.1% (active),4.29% (inactive),0.87 (inactive),1.15,1
CN1CCOC(c2ccccc2)c2ccccc2C1 (stereo unspecified),1.8% (inactive),-52.9% (inactive),0.9% (inactive),4% (inactive),12.4% (inactive),40.1% (inactive),-7.2% (inactive),5.09% (inactive),1.19 (inactive),0.43,0.51
Nc1c2ccccc2nc2ccccc12,39.7% (active),49.2% (active),81.5% (active),11.4% (inactive),105% (active),107% (active),49% (active),-6.58% (inactive),0.95 (inactive),0.63,0.6
CCN(CCCc1ccccc1)CCCc1ccccc1,7.3% (inactive),-119% (inactive),5.4% (inactive),2.7% (inactive),41.4% (inactive),44% (inactive),60.1% (active),7.45% (inactive),0.99 (inactive),1.13,1.12
Nc1ccc(S(=O)(=O)Nc2nccs2)cc1,-1.1% (inactive),-5.95% (inactive),18.7% (inactive),-3.5% (inactive),-3.5% (inactive),52.4% (active),12% (inactive),2.97% (inactive),1.36 (inactive),0.91,1.24
CC(=O)OC(C)C[N+](C)(C)C (stereo unspecified),-0.3% (inactive),-1.9% (inactive),4.4% (inactive),5.7% (active),-6.13% (inactive),-21.3% (inactive),-8.2% (inactive),19.2% (inactive),1.16 (inactive),0.97,1.13
NC(=O)c1ccccc1O,-0.8% (inactive),5.6% (inactive),-13.1% (inactive),0.3% (inactive),10.6% (inactive),27.7% (inactive),0.25% (inactive),-8.81% (inactive),0.96 (inactive),0.98,0.94
Oc1cc(O)c2c(c1)O[C@H](c1ccc(O)c(O)c1)[C@H](O)C2,-0.7% (inactive),14.4% (inactive),-6.6% (inactive),-3.1% (inactive),1.73% (inactive),-72.1% (inactive),-2% (inactive),-5.84% (inactive),0.83 (inactive),1.07,0.89
